Compounds with a hit are over-represented: about 2.3% of the library has one in this group of screens.
RGS12 GoLoco inh: RGS12 GoLoco-Gai1 interaction inhibition | P63096 | Gai1:RGS12 GoLoco peptide FP, rhodamine, 10 min | Potency, µM (titrated, usually from 61.6 µM), without a hit: at the top dose activity, negative = inhibition, most hits filed as inhibitors | 0.44% of 230,000 active; active = well fitted inhibition curve with a large enough effect, not every such curve was filed as active; inactive = no such curve, though single readings can be large or run the other way; note: potency is the fitted concentration of half-maximal effect; % is set by controls: 0 for no effect and ±100 for the full control effect; nearly all actives have a fitted effect of over 30% in size
Target sequence (P63096 whole entry, looked up): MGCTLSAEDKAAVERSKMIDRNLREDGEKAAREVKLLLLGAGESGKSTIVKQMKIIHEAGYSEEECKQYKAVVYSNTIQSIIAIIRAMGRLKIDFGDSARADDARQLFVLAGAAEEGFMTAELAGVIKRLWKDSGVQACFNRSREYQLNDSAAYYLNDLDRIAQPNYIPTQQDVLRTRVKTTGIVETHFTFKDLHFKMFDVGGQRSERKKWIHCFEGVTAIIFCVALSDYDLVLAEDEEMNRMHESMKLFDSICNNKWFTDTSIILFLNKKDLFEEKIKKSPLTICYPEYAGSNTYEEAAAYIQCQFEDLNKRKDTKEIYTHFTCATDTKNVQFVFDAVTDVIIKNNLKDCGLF
KDM4E inh: inhibitors of human JMJD2E histone demethylase; JMJD2E catalytic domain, FDH-coupled NADH fluorescence (FDH is formaldehyde dehydrogenase); AID 2147; 1.6% of 230,000 active; Potency, µM (doses to about 57.1 µM), inactives show at the highest dose activity change, negative = inhibition, most hits filed as inhibitors; B2RXH2; active = well fitted inhibition curve with a large enough effect, not every such curve was filed as active; inconclusive = small, poorly fitted or top-dose-only effect, or another doubt; inactive = no such curve, though single readings can be large or run the other way;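 note: potency is the fitted concentration of half-maximal effect; 0% = wells with enzyme and -100% = buffer wells without enzyme; nearly all actives have a fitted effect of over 50% in size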
HTT ATP protect: Huntington cell model cytoprotection by ATP luminescence | PC12 HTT-Q103 induced, cytoprotection, ATP luminescence, 40 h | Potency, µM (series often up to 56.4 µM), inactives show cytoprotection (ATP increase), usual class: activators | 0.14% of 230,000 active; note: potency is the fitted concentration of half-maximal effect; % of control where 0% means no effect; nearly all actives have a fitted effect of over 45% in size
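Readout: ATPlite luminescence (ATP level). Model: stable PC12, inducible Htt exon1 Q103-GFP. Inducer: tebufenozide, 100 nM final. Compounds: dose series. No G418 in medium.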
HttQ103 aggreg: inhibitors of mutant huntingtin aggregate formation in PC12 cells | Potency, µM (highest dose often 46.1 µM), inactives show at the highest dose activity change, negative = inhibition, most hits filed as inhibitors | PC12 HttQ103-GFP aggregates, Acumen cytometry, 40 h | 1.1% of 220,000 active; note: potency is the fitted concentration of half-maximal effect; % is set by controls: 0 for no effect and ±100 for the full control effect; nearly all actives have a fitted effect of over 60% in size
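PC12 cells stably carrying ecdysone-inducible HTT exon 1 Q103–GFP were induced with tebufenozide (100 nM final) and treated with library compounds in titration. GFP aggregates in lysates were counted by laser scanning cytometry.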
FBPA coupling cs: inhibits coupling enzyme system, counter-screen for aldolase hits | coupling enzyme system counterscreen, AmpLite Red fluorescence | activity change, negative = inhibition, % at 58.2 µM, hits read low | 0.67% of 290,000 active | AID 2472; in the data active = activity change below about -30%; note: % is set by controls: 0 for no effect and ±100 for the full control effect
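Counterscreen of the coupled detection system alone, without aldolase: glyceraldehyde-3-phosphate coupling enzymes plus AmpLite Red readout. Compounds at 57.5 uM final, 10 min RT preincubation, 20 min RT reaction, fluorescence 525/598 nm.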
VDR inh: inhibitors of human vitamin D receptor | P11473 | VDR-SRC2-3 peptide fluorescence polarization, 2 h | Potency, µM, for inactives: max response, negative = inhibition, actives largely listed as inhibitors | 0.93% of 400,000 active; note: potency is the fitted concentration of half-maximal effect; % is set by controls: 0 for no effect and ±100 for the full control effect
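Reagent solutions, kept cold and dark, are dispensed first; compounds are then pinned in at 23 nl, plates briefly spun, and incubated 2 h at ambient temperature. Inhibition of VDR–SRC2-3 peptide binding is read by fluorescence polarization.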
Active calls of the source: *; ? = inconclusive; nt = no result shown; ! = a repeat was not active; [ ] = remark or other dose. Unless noted, calls come from the whole dose curve; as a rule, active = well fitted curve in the direction sought with a large enough effect; inconclusive = small, poorly fitted or top-dose-only effect, or another doubt; inactive = no such curve, though single readings can be large; an effect the other way counts as inactive or inconclusive.

SMILES	RGS12 GoLoco inh	KDM4E inh	HTT ATP protect	HttQ103 aggreg	FBPA coupling cs	VDR inh
NC(=S)NN=C1c2ccccc2-c2c(F)c(F)c(F)c(F)c21	nt	nt	nt	nt	nt	79µM*
Cc1ccc(C(=O)COC(=O)CNC(=O)CNC(=O)c2ccc(C)cc2)cc1	7%	1%	15%[10 µM]	-8%	3	-24%
CC[C@@]1(C(=O)OC)N[C@H](CN(C)C(=O)Nc2ccc(Cl)cc2)[C@@H]2C(=O)N(Cc3ccccc3)C(=O)[C@@H]21	nt	nt	nt	nt	nt	-7%
CN(C(=O)CSc1nnc(-c2ccc(F)cc2)c2ccccc12)C1CCS(=O)(=O)C1 (stereo unspecified)	33%	-1%	13%[10 µM]	?	2	12%
CCn1c(SCC(=O)c2ccc3c(c2)Cc2ccccc2-3)nnc1-c1ccc(N)cc1	-4%	-6%	3%	-4%	nt	-12%
O=C(c1cc(C(F)(F)F)cc(C(F)(F)F)c1)N1CCC2(CCCN(c3ncccn3)C2)CC1	6%	nt	-53%	nt	-1	-22%
Cc1ccc(-n2c(=O)c3c(cnn3C)n(CC(=O)Nc3cccc(C)c3)c2=O)cc1	nt	nt	nt	nt	nt	-2%
O=c1c2ccccc2sn1-c1nccs1	16µM*	7.9µM*	-8%[10 µM]	15%	0	4µM*
COc1ccccc1NC1=C(NC(C)=O)C(=O)c2ccccc2C1=O	-9%	25µM*	13%[10 µM]	28%	-56*	-28%
COc1ccc(S(N)(=O)=O)cc1C(=O)OCC1CCCCC1	nt	nt	nt	nt	1	-6%
CCOC(=O)C(NC(C)=O)(NS(=O)(=O)c1ccccc1)C(F)(F)F (stereo unspecified)	4%	7%	-17%	3.2µM*	2	12%
CC(C)OCCCNc1ncnc2c1[nH]c1ccccc12	9%	?	19%[1.9 µM]	7.1µM*	-4	13%
COc1ccc(CNC(=O)CC(c2ccc(OC)c(OC)c2)N2Cc3ccccc3C2=O)cc1 (stereo unspecified)	nt	nt	nt	nt	nt	-10%
Cn1c(SCC(=O)c2ccccc2)nnc1-c1cccs1	6%	-2%	3%[10 µM]	-14%[9.22 µM]	0	-4%
Cc1cc(=O)n(C2CCS(=O)(=O)C2)[nH]1 (stereo unspecified)	10%	22µM*	-5%[10 µM]	-6%[9.22 µM]	0	-1%
O=S(=O)(c1ccc(F)cc1)c1snnc1-c1ccccc1	-10%	-28%	?	?	-30*	-12%
CO[C@@H]1COC(=O)C/C=C\[C@@H](C)[C@@H]2C=C[C@H](O)[C@@H](COC(=O)CCC[C@H]1C)O2	nt	nt	-15%[10 µM]	nt	3	nt
Nc1nc(Cl)nc2c1ncn2[C@@H]1O[C@H](COP(=O)(O)OP(=O)(O)OP(=O)(O)O)[C@@H](O)[C@H]1O	nt	nt	nt	nt	nt	2%
COc1cc2c(cc1OC)CN(c1nc(CN3CCCCC3)nc3sc4c(c13)CCCC4)CC2	23%	-8%	nt	28µM*	0	-8%
CCc1nc2ccc(C(=O)N3CCN(c4ccc([N+](=O)[O-])cc4)CC3)cc2nc1CC	nt	nt	nt	nt	nt	-1%
CC(=O)N(C)c1ccc(NC(=S)Nc2cccc3ccccc23)cc1	-4%	?	3%[10 µM]	-1%	-36*	-1%
O=C(O)CN1C(=O)/C(=C\c2cccc(OCc3ccc(F)cc3)c2)SC1=S	nt	nt	nt	nt	15	45µM*
COc1ccc(-c2ccc(/C=N/N3C(=O)C4C5C=CC(C6CC56)C4C3=O)o2)c([N+](=O)[O-])c1 (stereo unspecified)	6%	4%	6%[10 µM]	-1%	0	?
CCCCC(=O)NC(=S)NNC(=O)c1ccc(OC)cc1	17%	?	11%[10 µM]	10µM*	1	-10%
N#C/C(=C/c1ccc(N2CCCCC2)o1)c1cccc(F)c1	58%	?	?	23%	-29	40µM*
SMILES	RGS12 GoLoco inh	KDM4E inh	HTT ATP protect	HttQ103 aggreg	FBPA coupling cs	VDR inh
Cc1ccc(OCCSCc2nc3ccccc3[nH]2)cc1	-10%	-2%	-35%	0%	0	9%
NC1=NC(=O)/C(=C\c2cccnc2)S1	5%	-1%	-20%	8.9µM*	-1	-4%
Cc1ccc(C2CC(=O)Oc3ccc(C(C)(C)C)cc32)cc1 (stereo unspecified)	8%[88.7 µM]	nt	28µM*	nt	-4	-1%
CC12C=C(/C=C/c3ccc(C(F)(F)F)cc3)C(C)(C1)C(c1ccc(C(F)(F)F)cc1)CC2=O (stereo unspecified)	nt	nt	-7%[10 µM]	nt	1	nt
Cc1noc(C)c1-c1nc(Nc2ccncc2)c2ccccc2n1	-23%	?	10%	nt	3	-13%
Cc1cc2c(NC3CCCCC3)ncnc2s1	nt	nt	nt	nt	-4	-2%

Compound activity: PubChem, National Center for Advancing Translational Sciences (NCATS)
